# PubChem BioAssay (NCI)
# This is part of a sample that, as a whole, favours compounds with a hit. Of some 79,000 tested, about 15% had one in any assay. Unmarked numbers belong to inactive results. Active and inactive are the calls of the source. No stated cut-off is given here; in the data, active means growth inhibition above about 70%; inactive means the rest.
# Assay: NCI Yeast Anticancer Drug Screen. Data for the wt1 strain (AID 149);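 further: 0% = growth of vehicle-treated wt1 cultures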
# Conditions: S. cerevisiae wt1 strain (SPY 50644) growth inhibition, hits give high values
# Protocol: Growth inhibition of yeast strains with defined genetic alterations is measured as a screen for potential anti-cancer activity. Selected strains with alterations in DNA damage repair or cell cycle control were exposed to compounds and growth inhibition was measured relative to vehicle treated controls. The strain used in this assay is wt1
SMILES,growth inhibition (at 1.2 µM) [%],growth inhibition (at 3.7 µM),growth inhibition (at 11.0 µM),growth inhibition (at 33.0 µM),growth inhibition (at 100.0 µM)
COC1=CC(=O)C(C2(OC(C)C)OC(=O)C(Cl)=C2Cl)=CC1=O (stereo not given),1,8%,97% (active),99% (active),99% (active)
c1ccc2c(c1)-c1nc3ccccc3cc1C2N1CCOCC1 (stereo not given),1,2%,4%,2%,5%
O=C(c1cc(Br)ccc1O)c1cc(Br)ccc1O,9,78% (active),99% (active),100% (active),100% (active)
COc1cc(C(=O)/C=C/c2ccccc2O)ccc1O,-11,73% (active),98% (active),99% (active),98% (active)
Cc1c(C(=O)C(=O)c2ccccc2)c(C)c(C(=O)C(=O)c2ccccc2)c(C)c1C(=O)C(=O)c1ccccc1,0,1%,-1%,-4%,-5%
CN(Cc1cnc2nc(N)nc(N)c2n1)c1ccc(C(=O)N[C@@H](CCC(=O)O)C(=O)O)cc1,-1,-3%,-3%,6%,24%
C[C@@H]1C[C@H]2[C@@H]3CCC4=CC(=O)C=C[C@]4(C)[C@@]3(Cl)[C@@H](Cl)C[C@]2(C)[C@@]1(O)C(=O)COP(=O)(O)O,1,-2%,-3%,-4%,-2%
c1ccc2c(c1)C(=NCCCN1CCCCCC1)c1cccn1-2,-2,-1%,2%,-1%,93% (active)
